Source: PubChem BioAssay (Tox21)
Records with an inconclusive call do not appear. Activity calls are given as the source filed them. Unless noted, calls come from the whole dose curve; as a rule, active = well fitted curve in the direction sought with a large enough effect in the repeat runs; inconclusive = weak or mixed curves; inactive = no such curve, though single readings can be large; an effect the other way counts as inactive or inconclusive.

Assays:
[1] = qHTS assay to identify small molecule antagonists of the estrogen related receptor (ERR) signaling pathway from Tox21 library - cell viability counter screen (AID 1224834); note: nearly all actives have a fitted effect of over 30% in size
In short: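 ERR reporter cells, 2,000 per well, rested 6 h, then exposed to compound in DMSO for 17.5 hours at 37 C. Viability read as fluorescence after 30 min with CellTiter-Fluor.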

[2] = molecular target: Luciferin 4-monooxygenase (Photinus pyralis) (UniProt P08659); test: qHTS assay to identify small molecule inhibitors of firefly luciferase (AID 1224835); note: series mostly up to about 120 µM; nearly all actives have a fitted effect of over 25% in size
Chain of Luciferin 4-monooxygenase (Photinus pyralis) (P08659 whole entry, looked up): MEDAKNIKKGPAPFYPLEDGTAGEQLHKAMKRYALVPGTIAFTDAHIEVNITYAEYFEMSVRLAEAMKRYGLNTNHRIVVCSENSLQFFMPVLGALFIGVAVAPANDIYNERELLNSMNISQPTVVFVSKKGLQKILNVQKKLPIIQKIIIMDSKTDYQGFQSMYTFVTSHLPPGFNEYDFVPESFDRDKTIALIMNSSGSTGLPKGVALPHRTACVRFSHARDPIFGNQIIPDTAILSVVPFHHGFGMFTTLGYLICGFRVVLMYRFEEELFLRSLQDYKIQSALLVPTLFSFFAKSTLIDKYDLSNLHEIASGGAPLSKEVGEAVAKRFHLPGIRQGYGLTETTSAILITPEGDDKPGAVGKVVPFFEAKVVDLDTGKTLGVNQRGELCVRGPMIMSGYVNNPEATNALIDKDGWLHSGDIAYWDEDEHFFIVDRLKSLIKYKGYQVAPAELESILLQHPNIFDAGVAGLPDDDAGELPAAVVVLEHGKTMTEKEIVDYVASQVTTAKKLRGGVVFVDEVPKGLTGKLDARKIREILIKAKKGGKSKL
In short: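 Quantitative HTS format; KM concentrations of both substrates. Purified P. pyralis FLuc activity quantified from luminescence images.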

[3] = qHTS assay to identify small molecule agonists of the constitutive androstane receptor (CAR) signaling pathway - cell viability counter screen (AID 1224836); note: series mostly up to about 92 µM; nearly all actives have a fitted effect of over 45% in size
In short: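 Compound titrations (15 concentrations) went onto HepG2-CYP2B6-hCAR cells 4 h after seeding, alongside PK11195 at a final 0.75 uM; a 23 h, 37 C/5% CO2 incubation preceded CellTiter-Fluor viability measurement.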

[4] = qHTS assay to identify small molecule antagonists of the constitutive androstane receptor (CAR) signaling pathway - cell viability counter screen (AID 1224837); note: series mostly up to about 92 µM; nearly all actives have a fitted effect of over 45% in size
In short: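 HepG2 cells stably carrying hCAR and CYP2B6-2.2kb reporter, stimulated with 50 nM CITCO and compounds at 15 concentrations for 23 h at 37 C. Viability measured by CellTiter-Fluor fluorescence.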

[5] = molecular target: Nuclear receptor subfamily 1 group I member 3 (Homo sapiens) (UniProt Q14994); test: qHTS assay to identify small molecule antagonists of the constitutive androstane receptor (CAR) signaling pathway (AID 1224838); note: nearly all actives have a fitted effect of over 40% in size
Chain of Nuclear receptor subfamily 1 group I member 3 (Homo sapiens) (Q14994 whole entry, looked up): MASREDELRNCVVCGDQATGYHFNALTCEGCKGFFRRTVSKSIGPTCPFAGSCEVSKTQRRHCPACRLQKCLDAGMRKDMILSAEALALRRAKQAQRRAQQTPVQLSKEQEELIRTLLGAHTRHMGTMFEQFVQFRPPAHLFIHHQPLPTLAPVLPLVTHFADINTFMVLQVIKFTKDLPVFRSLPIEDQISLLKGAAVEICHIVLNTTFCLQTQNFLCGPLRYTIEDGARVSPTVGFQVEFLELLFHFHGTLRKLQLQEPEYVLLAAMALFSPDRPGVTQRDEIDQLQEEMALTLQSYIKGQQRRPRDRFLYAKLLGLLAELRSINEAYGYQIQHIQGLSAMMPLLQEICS
In short: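 HepG2 cells stably carrying hCAR and a CYP2B6-2.2kb luciferase reporter, seeded 4 hrs before compound (15 concentrations). Stimulated with 50 nM CITCO for 24 hr at 37 C. ONE-Glo luminescence read after 30 min at room temperature.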

[6] = molecular target: Nuclear receptor subfamily 1 group I member 3 (Homo sapiens) (UniProt Q14994); test: qHTS assay to identify small molecule agonists of the constitutive androstane receptor (CAR) signaling pathway (AID 1224839); note: nearly all actives have a fitted effect of over 15% in size; note: potency is the fitted concentration of half-maximal effect; for activation: series mostly up to about 92 µM
In short: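 In this screen, CAR-driven CYP2B6 promoter activity is measured by luminescence in HepG2-CYP2B6-hCAR cells after 24 h with test compounds and 0.75 uM PK11195 (final concentration).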

[7] = qHTS assay to identify small molecule antagonists of the estrogen related receptor signaling pathway with the pleiotropic PPARgamma coactivator (PGC) from Tox21 10K library - cell viability counter screen (AID 1224840; active = well fitted cell-killing curve with a large enough effect in the repeat runs, not every such curve was filed as active; note: nearly all actives have a fitted effect of over 40% in size)
In short: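 PGC/ERR cells (2,000/well) plated 6 h, then compound-treated for 17.5 h at 37 C. Viability measured by CellTiter-Fluor fluorescence after 30 min at 37 C, multiplexed with the pathway assay.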

[8] = molecular target: Thyrotropin receptor (Homo sapiens) (UniProt P16473); test: qHTS assay to identify small molecule agonists of the thyroid stimulating hormone receptor (TSHR) signaling pathway (AID 1224843; calls by dose curve; note: nearly all actives have a fitted effect of over 45% in size)
Chain of Thyrotropin receptor (Homo sapiens) (P16473 whole entry, looked up): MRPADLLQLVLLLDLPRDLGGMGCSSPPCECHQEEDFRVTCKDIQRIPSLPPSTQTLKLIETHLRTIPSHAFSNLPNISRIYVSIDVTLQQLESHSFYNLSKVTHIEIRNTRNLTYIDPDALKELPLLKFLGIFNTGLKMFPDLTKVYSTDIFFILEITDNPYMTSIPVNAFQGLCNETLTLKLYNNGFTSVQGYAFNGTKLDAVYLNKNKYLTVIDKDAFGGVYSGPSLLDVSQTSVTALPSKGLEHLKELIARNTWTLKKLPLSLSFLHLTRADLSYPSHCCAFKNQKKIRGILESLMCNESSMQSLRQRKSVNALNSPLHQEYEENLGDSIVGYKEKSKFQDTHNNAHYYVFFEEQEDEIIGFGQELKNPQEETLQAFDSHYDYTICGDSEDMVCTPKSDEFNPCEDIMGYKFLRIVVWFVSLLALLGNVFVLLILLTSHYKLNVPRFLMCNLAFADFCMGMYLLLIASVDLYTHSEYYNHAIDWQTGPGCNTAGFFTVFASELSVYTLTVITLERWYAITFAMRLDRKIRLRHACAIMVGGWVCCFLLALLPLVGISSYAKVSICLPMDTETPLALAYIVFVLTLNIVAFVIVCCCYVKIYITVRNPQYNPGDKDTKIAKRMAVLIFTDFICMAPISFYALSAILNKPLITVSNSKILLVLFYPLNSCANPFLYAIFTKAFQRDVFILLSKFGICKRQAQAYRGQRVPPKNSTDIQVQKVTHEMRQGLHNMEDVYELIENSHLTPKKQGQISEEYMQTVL
In short: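 TSHR-expressing HEK293 cells (800 per well) were exposed to compounds for 30 min at room temperature. cAMP was then detected by HTRF competition with cAMP-d2 and anti-cAMP cryptate, read after 1 h at room temperature. Fifteen concentrations, triplicate.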

[9] = qHTS assay to identify small molecule agonists of the hypoxia (HIF-1) signaling pathway - cell viability counter screen (AID 1224844; calls by dose curve; note: nearly all actives have a fitted effect of over 50% in size)
In short: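 HRE-bla ME-180 cells, 2,000/well in 0.5% dialyzed FBS medium, treated 17 h at 37C with compounds. Viability read in the same wells as the bla reporter, by CellTiter-Glo luminescence after 30 min at room temperature.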

[10] = qHTS assay to identify small molecule agonists of H2AX (AID 1224845; active = well fitted activation curve with a large enough effect in the signal ratio in the repeat runs, not every such curve was filed as active; the % refers to the signal ratio; note: potency is the fitted concentration of half-maximal effect)
In short: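 Wild-type CHO-K1 cells plated overnight, then exposed 3 hr at 37C to compounds at 15 concentrations (0.76% DMSO). Lysed, then HTRF anti-pH2AX(S139)-cryptate/anti-H2AX-d2 detection after 24 hr at room temperature; emissions 665 and 620 nm.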

[11] = qHTS assay to identify small molecule agonists of the hypoxia (HIF-1) signaling pathway (AID 1224846; active = well fitted activation curve with a large enough effect in the signal ratio in the repeat runs, not every such curve was filed as active; the % refers to the signal ratio)
In short: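 HRE-bla ME-180 beta-lactamase reporter cells in medium with 0.5% dialyzed FBS, pre-incubated 5 h then exposed to compounds 17 h at 37C, 5% CO2; reporter induction read with CCF4-AM FRET substrate.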

[12] = qHTS assay to identify small molecule agonists of H2AX - cell viability counter screen (AID 1224847; calls by dose curve; note: top concentration of the series differs between compounds; nearly all actives have a fitted effect of over 30% in size)
In short: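 Read-out: CellTiter-Glo luminescence, 30 min RT. Cells: wild-type CHO-K1, 1000/well, 10% FBS, plated overnight at 37C. Treatment: 15 concentrations, 3 hr, 37C, 0.76% DMSO.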

[13] = qHTS RealTime-Glo MT Cell Viability Assay in HepG2 cells - 24 hour (AID 1224867); note: nearly all actives have a fitted effect of over 50% in size
In short: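 Viability was tracked continuously by NanoLuc luminescence from prosubstrate reduced by living HepG2 cells, at successive time points over 40 h of compound exposure. Cells with reagent were preincubated 5 h at 37 °C before compound addition.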

[14] = A CellTox Green Cytotoxicity Assay to monitor cytotoxicity in HEK293 cells - 0 hour (AID 1224869); note: nearly all actives have a fitted effect of over 50% in size
In short: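 HEK293 cells, 600/well, were preincubated 5 hours and then exposed to compounds at 37 C for up to 40 hours. A cell-impermeant cyanine dye staining dead-cell DNA was read by fluorescence at 0, 8, 16, 24, 32 and 40 h time points.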

[15] = qHTS RealTime-Glo MT Cell Viability Assay in HEK293 cells - 32 hour (AID 1224868); note: top concentration of the series differs between compounds; nearly all actives have a fitted effect of over 50% in size
In short: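 Viability tracked continuously by luminescence as live cells reduce a prosubstrate for NanoLuc; HEK293 cells preincubated 5 h, compound-treated at 37 C, and read at 0, 8, 16, 24, 32 and 40 h.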
% is set by controls: 0 for no effect and ±100 for the full control effect.

CCCC(=O)OC(=O)CCC
inactive: Potency [1] | Potency [2] | Potency [3] | Potency [4] | Potency [5] | Potency [6] | Potency [7] | Potency [8] | Potency [9] | Potency [10] | outcome [11] | Potency [12] | Potency [13] | Potency [14]

CCOC(=O)Oc1ccc(CCNC(=O)[C@H](CCSC)NC(C)=O)cc1OC(=O)OCC
inactive: Potency [1] | Potency [2] | Potency [3] | Potency [4] | Potency [5] | Potency [6] | Potency [7] | Potency [8] | Potency [9] | outcome [11] | Potency [12] | Potency [13] | Potency [15] | Potency [14]

Cc1cn([C@H]2C[C@H](F)[C@@H](CO)O2)c(=O)[nH]c1=O
active: Potency [10] 43.8 nM
inactive: Potency [1] | Potency [2] | Potency [3] | Potency [4] | Potency [5] | Potency [6] | Potency [7] | Potency [9] | outcome [11] | Potency [12] | Potency [13] | Potency [15] | Potency [14]

O=C1NC(=O)c2cccc3cccc1c23
inactive: Potency [1] | Potency [2] | Potency [3] | Potency [4] | Potency [5] | Potency [6] | Potency [7] | Potency [8] | Potency [9] | outcome [11] | Potency [12] | Potency [13] | Potency [15] | Potency [14]

O=C(O)/C=C/c1ccc(O)c(O)c1
inactive: Potency [1] | Potency [2] | Potency [3] | Potency [4] | Potency [5] | Potency [6] | Potency [7] | Potency [8] | Potency [9] | Potency [12] | Potency [13] | Potency [15] | Potency [14]

O=C(O)c1cccc(C[C@@H]2COc3ccc(OCc4nc5cc(F)ccc5s4)cc3[C@@H]2O)c1
inactive: Potency [1] | Potency [2] | Potency [3] | Potency [4] | Potency [5] | Potency [6] | Potency [7] | Potency [8] | Potency [9] | Potency [10] | outcome [11] | Potency [13] | Potency [15] | Potency [14]

O=S(=O)(Cl)c1c(Cl)cccc1Cl
inactive: Potency [1] | Potency [2] | Potency [3] | Potency [4] | Potency [5] | Potency [6] | Potency [7] | Potency [8] | Potency [9] | Potency [10] | outcome [11] | Potency [12] | Potency [13] | Potency [15] | Potency [14]

CCOCCC(=O)OCC
inactive: Potency [1] | Potency [2] | Potency [3] | Potency [4] | Potency [5] | Potency [6] | Potency [7] | Potency [9] | Potency [10] | outcome [11] | Potency [12] | Potency [13] | Potency [15] | Potency [14]

CC1=C2[C@@H]([C@H](C)CC[C@H]2/C=C(\C)C(=O)O)[C@H](O)C1
inactive: Potency [1] | Potency [2] | Potency [3] | Potency [4] | Potency [5] | Potency [6] | Potency [7] | Potency [9] | Potency [10] | outcome [11] | Potency [12] | Potency [13] | Potency [15] | Potency [14]

CCC(Cl)CC(Cl)C(Cl)C(Cl)C(Cl)C(C)Cl (stereo unspecified)
active: Potency [6] 2650 nM
inactive: viability change, negative = cytotoxic [1] -2.15% [at 19 µM] | activity change, negative = inhibition [2] -6.92% [at 23.6 µM] | viability change, negative = cytotoxic [3] -5.9% [at 19 µM] | activity change, negative = cytotoxicity [4] -3.5% [at 19 µM] | activity, negative = inhibition [5] 94.1% [at 19 µM] | viability change, negative = cytotoxic [7] -3.01% [at 19 µM] | activation [8] 15.8% [at 19 µM] | activity change, negative = cytotoxicity [9] -3.49% [at 15.8 µM] | activation (H2AX phosphorylation) [10] -1.57% [at 31.6 µM] | activation [11] 0.0674% [at 15.8 µM] | activity change, negative = cytotoxicity [12] -5.22% [at 31.6 µM] | activity change, negative = cytotoxicity [13] -1.2% [at 15.8 µM] | cytotoxicity [14] 15.1% [at 15.8 µM]

CC(=O)OCCC1CCCCC1
inactive: Potency [1] | Potency [2] | Potency [3] | Potency [4] | Potency [5] | Potency [6] | Potency [7] | Potency [9] | Potency [10] | outcome [11] | Potency [12] | Potency [13] | Potency [15] | Potency [14]

C=C(C)c1ccccc1
inactive: Potency [1] | Potency [2] | Potency [3] | Potency [4] | Potency [5] | Potency [6] | Potency [7] | Potency [8] | Potency [9] | Potency [10] | Potency [12] | Potency [13] | Potency [15] | Potency [14]

CC(C)(C)C1(CCc2ccc(Cl)cc2)CO1 (stereo unspecified)
inactive: Potency [1] | Potency [2] | Potency [3] | Potency [4] | Potency [5] | Potency [6] | Potency [7] | Potency [8] | Potency [9] | Potency [10] | outcome [11] | Potency [12] | Potency [13] | Potency [15] | Potency [14]

CC1CCCO1 (stereo unspecified)
inactive: Potency [1] | Potency [2] | Potency [3] | Potency [4] | Potency [5] | Potency [6] | Potency [7] | Potency [9] | Potency [10] | outcome [11] | Potency [12] | Potency [13] | Potency [15] | Potency [14]

CC(=O)NCCO
inactive: Potency [1] | Potency [2] | Potency [3] | Potency [4] | Potency [5] | Potency [6] | Potency [7] | Potency [9] | Potency [10] | outcome [11] | Potency [12] | Potency [13] | Potency [15] | Potency [14]
